HCV inhibitor: HCV inhibition | AID 651820 | 340,000 tested, 3.4% active | Huh7.5.1 HCVcc-Cre infection, luciferase reporter, 44 h | Potency, µM (doses to about 41.8 µM), inactives show at the highest dose activity change, negative = inhibition, usual class: inhibitors; further: potency means the concentration at half of the fitted maximal effect; on the % scale 0 is the no-effect control and ±100 the full control effect
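Infectious HCV cell culture screen: compound-treated cells (1,000/well, pre-plated 4 h) are infected with HCVcc-Cre at roughly 0.5 moi and grown 44 h. Infection is quantified by luciferase signal after 15 min substrate incubation at room temperature.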
HCMV antiviral: blocks human cytomegalovirus replication | HFF cells, HCMV-luciferase reporter, 72 h; active compounds read low | activity change, negative = inhibition, % at 57.5 µM | 410,000 tested, 4.5% active; in the data active means activity change below about -60%; inconclusive means no clear call, values can overlap the other calls; inactive means above about -39%; further: on the % scale 0 is the no-effect control and ±100 the full control effect
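Human foreskin fibroblasts infected with luciferase-reporter HCMV at MOI 1 PFU/cell, compounds at two doses. Luciferase measured 72 h post infection; normalized to buffer-only basal and Salinomycin (10uM) controls.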
SARS PLpro yeast: blocks SARS-CoV papain-like protease in a yeast assay. Potency, µM (doses to about 32.9 µM), inactives show at the top dose activity, positive = growth rescue, hits mostly activators. 330,000 tested, 0.19% active. S. cerevisiae expressing SARS-CoV PLpro, growth rescue; calls by dose curve; further: potency means the concentration at half of the fitted maximal effect; 0% is about no effect; nearly all actives have a fitted effect of over 55% in size
Pf growth 48h: inhibits P. falciparum growth in the first generation, 48 h | Potency, µM (series often up to 28.7 µM), for the others: at the top dose activity change, negative = inhibition, hits mostly inhibitors | P. falciparum luciferase growth in erythrocytes, 48 h | 310,000 tested, 5.9% active; further: potency means the concentration at half of the fitted maximal effect; on the % scale 0 is the no-effect control and ±100 the full control effect
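Erythrocytes infected with P. falciparum carrying an integrated firefly luciferase reporter (2% hematocrit, 0.1% parasitemia final) were exposed to compounds in RPMI 1640 with 0.5% Albumax at 37 C, 5% CO2. Growth inhibition was scored as reduced luminescence.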
Sm TGR inh: S. mansoni TGR enzyme inhibition. Potency, µM (series often up to 114 µM), for inactives: at the highest dose activity change, negative = inhibition, most hits filed as inhibitors. purified TGR, DTNB reduction, TNB absorbance 405 nm. Q962Y6. 360,000 tested, 3% active. AID 485364; further: potency means the concentration at half of the fitted maximal effect; on the % scale 0 is the no-effect control and ±100 the full control effect; nearly all actives have a fitted effect of over 60% in size
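TGR 20 nM + NADPH 100 uM (dispensed conc.), cpd preinc 15 min RT; start with NADPH (500 uM addition) then DTNB (15 mM addition). Kinetic TNB absorbance, 405 nm filter. Four-parameter Hill fit across titration.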
Pf growth 96h: inhibits malaria parasite growth, 96 h | Potency, µM (top dose mostly 28.7 µM), for the others: at the top dose activity change, negative = inhibition, actives largely listed as inhibitors | P. falciparum luciferase reporter growth, 96 h | AID 504834 | 320,000 tested, 6.9% active; further: potency means the concentration at half of the fitted maximal effect; on the % scale 0 is the no-effect control and ±100 the full control effect
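Infected RBCs, 2% Hct / 0.05% parasitemia final; luciferase-reporter P. falciparum; cpd 96 h, 37 C, 5% CO2; luciferase detection reagent; luminescence.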
Active calls of the source: *; ? = inconclusive; . = not tested or not shown. The list is not random: actives were taken first. Their share in the collection is about 15%. Unless noted, the call rests on the fitted dose curve; in most records, active means well fitted curve in the direction sought with a large enough effect; inconclusive means small, poorly fitted or top-dose-only effect, or another doubt; inactive means no such curve, though single readings can be large; an effect the other way counts as inactive or inconclusive.

SMILES	HCV inhibitor	HCMV antiviral	SARS PLpro yeast	Pf growth 48h	Sm TGR inh	Pf growth 96h
CC1CC(C)CN(CCCNC(=O)C2CCC(=O)N2C2CCCC2)C1 (stereo not drawn)	14.9%	7.9	1.4%	51.0%	7.6%	10.4µM*
CCCCC1=CC2=CC(=O)C(C)(OC(=O)CC)C(=O)C2=CN1Cc1ccco1 (stereo not drawn)	-19.1%	.	2.7%	30.7%	0.0%	?
CCOC(=O)c1c(C)n(-c2ccccc2)c2ccc(OC(=O)c3ccc(OCC)c(OCC)c3)cc12	.	-2.6	.	.	6.8%	.
CN(C)S(=O)(=O)c1cccc(NC(=S)NC(=O)c2ccco2)c1	0.1%	42.3	-14.3%	11.4%	?	?
O=C(NCc1cnn(-c2ccccc2)c1)C1CCC(=O)N(C2CC2)C1 (stereo not drawn)	11.1%	19.7	-3.9%	11.1%	-6.6%	5.22µM*
CCn1c2c(c3cc(Br)ccc31)CCC/C2=N\O	?	-107.3*	.	?	9.1%	.
Cc1cc(N2CCN(C)CC2)nc2ccc(NC(=O)Nc3ccc(F)cc3)cc12	.	-5.7	.	.	6.1%	.
FC(F)(F)c1ccc(NCCc2ccccc2)nc1	9.2%	-33.5	-3.4%	25.8%	0.3%	-25.5%
Cc1ccc(-n2ncc(C(=O)NCc3ccccc3)c2C2CCN(C(=O)OC(C)(C)C)CC2)cc1	.	0.0	.	.	4.9%	.
Cc1c(Cl)cccc1NC(=S)NN1CCOCC1	3.2%	8.6	-7.5%	.	31.6µM*	-9.4%
COc1ccc(-n2nc(C(=O)NCC(=O)Nc3cc(OC)c(OC)c(OC)c3)c3ccccc3c2=O)cc1OC	-9.0%	?	1.2%	?	0.9%	?
Cc1ccc(C)c(Nc2nc3c(S(=O)(=O)c4ccc(Br)cc4)nnn3c3ccsc23)c1	.	-95.1*	.	.	-3.6%	.
CC(C)CCOc1ccc(C(=O)O)cc1	9.2%	-30.6	-7.2%	19.9%	-5.8%	.
CCN1CCN(c2oc(-c3ccc(COc4ccc(C)cc4)o3)nc2C#N)CC1	.	-16.4	.	.	0.6%	.
COC(=O)[C@@]12C[C@@H](CC(=O)NCc3cccc(C(F)(F)F)c3)C(=O)N(CCc3ccc(OC)c(OC)c3)C1=CCC(C)(C)C2	.	64.9	.	.	.	.
COc1ccc2c(c1)[nH]c1c(N3CCSCC3)ncnc12	-81.9%	?	-2.3%	4.65µM*	12.7%	6.57µM*
CCOc1ccc(CCN2C(=S)N([C@@H](Cc3ccc(O)cc3)CN3CCCC3CN3C(=S)NC[C@@H]3Cc3ccc(O)cc3)C[C@@H]2CC(C)C)cc1 (stereo partly drawn)	4.47µM*	-79.5*	.	.	.	.
O=C(CSc1nnc(NC2CC2)s1)NN1C(=O)NC2(CCCCC2)C1=O	9.5%	-7.9	-0.5%	-17.0%	-9.6%	-21.2%
O=C(Nc1ccc(S(=O)(=O)Nc2nccs2)cc1)c1c(F)c(F)c(F)c(F)c1F	?	7.0	-6.0%	-7.7%	-7.4%	3.7µM*
CCOc1ccc(/C=N/NC(=O)c2cc3c(OC)cccc3[nH]2)cc1	-15.9%	-63.1*	-0.4%	?	-19.6%	?
Cc1nc2ccccc2c(=O)n1C1CCCCCC1	0.9%	8.2	3.5%	?	-4.8%	20.0%
CC1=C(C(=O)OC(C)C)C(c2cccc([N+](=O)[O-])c2)C(C(=O)OC2CN(C(c3ccccc3)c3ccccc3)C2)=C(N)N1 (stereo not drawn)	.	.	.	7.57µM*	.	-2.8%
O=C(COC(=O)/C=C/c1ccco1)NCc1ccc(Cl)cc1	2.2%	20.3	3.9%	2.5%	17.8µM*	9.8%
Nc1c(C(=O)NCCC2=CCCCC2)sc2ccc(S(=O)(=O)N3CCCCC3)cc12	-29.8%	32.6	3.1%	13.1µM*	0.0%	?
Cc1cccc(C)c1NS(=O)(=O)c1ccc(-c2cnc(C3CC3)o2)cc1	-13.7%	.	-16.8%	?	2.8%	?
SMILES	HCV inhibitor	HCMV antiviral	SARS PLpro yeast	Pf growth 48h	Sm TGR inh	Pf growth 96h
CNC(=S)NCc1ccc2[nH]c(C)cc2c1	-1.6%	-17.6	-1.2%	-1.3%	2.9%	0.0%
NC(=O)CC(NC(=O)Cc1ccc(Cl)cc1)c1ccc(NCCOc2ccccc2)c([N+](=O)[O-])c1 (stereo not drawn)	-22.0%	-14.2	-3.7%	?	-6.6%	?
CN(CC(=O)N1CCN(Cc2ccccc2)CC1)S(=O)(=O)c1cccc2nsnc12	-12.6%	-25.6	-5.3%	-1.6%	-2.1%	4.15µM*
Cc1ccc(-c2nn(CC(=O)NCc3cc(-c4nn(C)c(=O)c5ccccc45)ccc3C)c(=O)c3ccccc23)cc1	?	-95.3*	-2.8%	5.9%	-3.5%	.
COc1ccc(C(=O)N/N=C/C(=O)c2ccccc2)cc1	16.6%	-21.5	-9.9%	54.6%	-7.5%	0.0%
COc1ccc(N2CCN(C(=O)c3c(C)nn(-c4ccccc4)c3C)CC2)cc1	-25.3%	-7.3	7.3%	-13.0%	0.5%	-1.6%
COC(=O)c1ccc(-n2c(C)cc(-c3csc(NC(=O)c4ccc(S(=O)(=O)N(C)C)cc4)n3)c2C)cc1	-27.2%	-13.4	-30.6%	?	-11.3%	?
O=C(Nc1ccc(N2CCN(C(=O)c3ccccc3)CC2)cc1)c1cc2ccccc2o1	?	-65.9*	-0.9%	11.7µM*	-3.6%	.
Cc1nn(-c2ccc(Cl)cc2)c(Cl)c1/C=N/NC(=O)c1ccc(NS(=O)(=O)c2cccs2)cc1	?	29.6	.	.	.	.
O=C(NCCN1CCCC1)c1cc(-c2ccncc2)nc2ccc(S(=O)(=O)N3CCOCC3)cc12	-27.6%	22.7	3.1%	11.7µM*	-24.2%	?
O=C(Nc1nnc(CCN2CCCCC2)s1)C1CCCCC1	10.6%	-23.0	-2.5%	6.7%	1.3%	13.1µM*
CCOC(=O)c1c(C)oc2ccc(N(C(=O)c3ccncc3)S(=O)(=O)c3ccc(F)cc3)cc12	.	-5.3	.	.	-18.5%	.
CCOC(=O)C1CCCN(C(=O)Cn2c(=O)c3cccn3c3cccnc32)C1 (stereo not drawn)	?	26.7	-5.9%	-11.8%	-8.4%	10.4µM*
CCn1c(C)nc2cc(C(=O)N/N=C/c3ccccc3C)ccc21	-15.8%	67.1	-0.4%	-4.8%	16.0%	?
Cc1[nH]c2ccccc2c1CC(=O)O	-4.5%	70.7	0.6%	-7.8%	44.7µM*	-22.3%
COc1ccc(N2CCN(S(=O)(=O)c3ccc(OC)c(C(=O)N4CCCCC4)c3)CC2)cc1	12.6µM*	-31.7	-1.8%	-2.2%	-2.3%	10.5%
Cc1cccc(-n2nc3c(c2NC(=O)c2ccc(S(=O)(=O)N4CCOCC4)cc2)CSC3)c1C	6.4%	111.8	-1.0%	11.7µM*	-11.2%	2.0%
CC(=O)N1CCN(c2csc3ccc(F)cc3c2=O)CC1	.	11.0	.	.	89.1µM*	.
CCOC(=O)c1cnc(-c2ccccc2)nc1C(F)(F)F	26.9%	-20.0	-1.5%	0.1%	0.1%	-1.5%
CC(=O)OC1C(N2CCCCC2)c2c(ccc(/C=C/C(=O)N3CCCCC3)c2O)OC1(C)C (stereo not drawn)	1.8%	-18.0	-2.3%	?	12.9%	12.5%

Screening results: PubChem BioAssay, National Center for Advancing Translational Sciences (NCATS)
